NS1 inh: qHTS Assay for Inhibitors of Influenza NS1 Protein Function; 270,000 compounds, 0.4% hits; Potency, µM (highest dose often 46.1 µM), inactives show top-dose activity, positive = more growth; calls by dose curve; note: potency is the fitted concentration of half-maximal effect; actives are rising curves; nearly all actives have a fitted effect of over 50% in size
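S. cerevisiae expressing influenza A NS1, grown in glucose, washed, then diluted 1:100 into pH 6.0 -URA galactose medium with 23 nl compound. Growth recovery read as OD600; NS1-free strain serves as control.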
CHX counter: Cycloheximide Counterscreen for Small Molecule Inhibitors of Shiga Toxin. cell reporter, cycloheximide protein synthesis inhibition counterscreen. max response, %. 300,000 compounds, 12% hits. AID 2314, 2010; in the data active = max response mostly above about 13%, no sharp cut-off; inactive = mostly below about 14%; note: read at 38.3 µM for the half of the compounds with a filed dose; 0% is about no effect
Pf growth 48h: Primary qHTS for delayed death inhibitors of the malarial parasite plastid, 48 hour incubation; P. falciparum luciferase growth in erythrocytes, 48 h; Potency, µM (titrated, usually from 28.7 µM), without a hit: at the top dose activity change, negative = inhibition, most hits filed as inhibitors; 310,000 compounds, 5.9% hits; AID 504832, 2011; note: potency is the fitted concentration of half-maximal effect; % is set by controls: 0 for no effect and ±100 for the full control effect
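Read-out is firefly luciferase luminescence from an integrated reporter in P. falciparum, so falling signal marks reduced parasite growth. Infected erythrocytes were at 2% hematocrit and 0.1% parasitemia (final) in Albumax-supplemented RPMI 1640.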
Sm TGR inh: qHTS Assay for the Inhibitors of Schistosoma Mansoni Peroxiredoxins; Potency, µM (series often up to 114 µM), for inactives: at the top dose activity change, negative = inhibition, actives largely listed as inhibitors; purified TGR, DTNB reduction, TNB absorbance 405 nm; 360,000 compounds, 3% hits; note: potency is the fitted concentration of half-maximal effect; % is set by controls: 0 for no effect and ±100 for the full control effect; nearly all actives have a fitted effect of over 60% in size
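TGR 20 nM + NADPH 100 uM (dispensed conc.), cpd preinc 15 min RT; start with NADPH (500 uM addition) then DTNB (15 mM addition). Kinetic TNB absorbance, 405 nm filter. Four-parameter Hill fit across titration.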
Shiga inhibitor: A qHTS for Small Molecule Inhibitors of Shiga Toxin | Vero cells, Shiga toxin protein synthesis inhibition reporter | inhibition, % at 38.7 µM | 290,000 compounds, 9.2% hits | AID 2315, 2010; in the data active = inhibition mostly above about 28%, no sharp cut-off; inactive = mostly below about 43%; note: 0% is about no effect
Pf growth 96h: Primary qHTS for delayed death inhibitors of the malarial parasite plastid, 96 hour incubation; Potency, µM (top dose mostly 28.7 µM), for inactives: at the top dose activity change, negative = inhibition, usual class: inhibitors; 320,000 compounds, 6.9% hits; P. falciparum luciferase reporter growth, 96 h; AID 504834, 2011; note: potency is the fitted concentration of half-maximal effect; % is set by controls: 0 for no effect and ±100 for the full control effect
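Readout is luminescence from an integrated firefly luciferase in P. falciparum. Red cells, 2% hematocrit and 0.05% parasitemia final, were cultured with compound through two parasite generations (96 hours) at 37 C, 5% CO2.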
Active calls of the source: *; [ ] = remark or other dose. In the library only some 21% were active in any assay of this set; here they are far more common. Unless noted, calls come from the whole dose curve; as a rule, active = well fitted curve in the direction sought with a large enough effect; inconclusive = small, poorly fitted or top-dose-only effect, or another doubt; inactive = no such curve, though single readings can be large; an effect the other way counts as inactive or inconclusive.

Results for CCOc1ccc(/C=N/Nc2ccccc2)cc1 ?
NS1 inh: -7%; CHX counter: 27*; Pf growth 48h: 3%[0.00184 µM]; Sm TGR inh: 25µM*; Shiga inhibitor: 47*; Pf growth 96h: 46%

How did COc1ccc(CC2(CO)CCN(Cc3cnn(-c4ccccc4)c3)CC2)cc1 do in these assays?
NS1 inh: 0%; CHX counter: -2; Pf growth 48h: -8%; Sm TGR inh: 14%; Shiga inhibitor: 17; Pf growth 96h: -4%

How did COC(=O)CN1C(=O)C(C)(C)c2cc(S(=O)(=O)NCc3ccc(Cl)cc3)ccc21 do in these assays?
Sm TGR inh: -1%

How did CCC(C)(C)n1nnnc1C(C(C)C)N(CCCO)Cc1cc2cc(C)ccc2[nH]c1=O (configuration not stated) do in these assays?
NS1 inh: -7%; CHX counter: -3; Pf growth 48h: inconclusive; Sm TGR inh: -7%; Shiga inhibitor: -7; Pf growth 96h: 13µM*

How did COc1ccccc1CNCc1cc(OC)c(OC)cc1OC do in these assays?
NS1 inh: -1%; CHX counter: -3; Pf growth 48h: -5%; Sm TGR inh: 0%; Shiga inhibitor: -4

Results for CSc1ccc(-c2nc3c(C)cccn3c2Nc2ccc3c(c2)OCCO3)cc1 ?
Sm TGR inh: -6%

Results for CC(C)(C)SCCNC(=O)c1ccc(NS(C)(=O)=O)cc1 ?
NS1 inh: -6%; CHX counter: 16*; Pf growth 48h: 48%; Sm TGR inh: -9%; Shiga inhibitor: 36*; Pf growth 96h: 4%

Results for O=S(=O)(c1ccc(NCCOc2ccccc2)nc1)N1CCCC1 ?
Pf growth 48h: inconclusive; Sm TGR inh: -11%; Pf growth 96h: inconclusive

How did O=C1c2ccccc2NC(c2c(Cl)cccc2Cl)N1Cc1ccccc1 (configuration not stated) do in these assays?
NS1 inh: inconclusive; CHX counter: 4; Pf growth 48h: 13µM*; Sm TGR inh: 0%; Shiga inhibitor: -8; Pf growth 96h: -19%

How did COc1ccc(CN2C(=O)c3ccccc3C2C(=O)NCC2CCCO2)c(OC)c1 (configuration not stated) do in these assays?
NS1 inh: -2%; CHX counter: 8; Pf growth 48h: -9%; Sm TGR inh: 25%; Shiga inhibitor: -7; Pf growth 96h: 4.7µM*

How did COc1cc(NS(=O)(=O)c2ccc(Cl)cc2)c(C(=O)O)cc1OC do in these assays?
NS1 inh: 5%; CHX counter: -1; Pf growth 48h: 4%; Sm TGR inh: 0%; Shiga inhibitor: -19; Pf growth 96h: inconclusive

How did O=C(C1CCN(S(=O)(=O)N2CCOCC2)CC1)N1CCN(c2ccc(F)cc2)CC1 do in these assays?
CHX counter: -1; Pf growth 48h: -1%; Sm TGR inh: 8%; Shiga inhibitor: -2; Pf growth 96h: -26%

How did COC(=O)Cn1cc(C(=O)c2ccccc2F)c2ccccc21 do in these assays?
NS1 inh: -49%; CHX counter: -2; Pf growth 48h: 7%; Sm TGR inh: -13%; Shiga inhibitor: 1; Pf growth 96h: 1.7µM*

What do the screens show for `COc1cccc(N=Nc2ccc(O)c3ncccc23)c1`?
NS1 inh: -115%; CHX counter: 13*; Pf growth 48h: inconclusive; Sm TGR inh: -19%; Shiga inhibitor: 89*; Pf growth 96h: inconclusive

Results for O=C(N/N=C/c1ccnc2ccccc12)c1ccccc1O ?
NS1 inh: -10%; CHX counter: 27*; Pf growth 48h: inconclusive; Sm TGR inh: 2%; Shiga inhibitor: 32; Pf growth 96h: inconclusive

How did N=c1c(S(=O)(=O)c2ccccc2)cc2c(=O)n3ccccc3nc2n1C1CCCC1 do in these assays?
NS1 inh: -5%; CHX counter: -1; Pf growth 48h: inconclusive; Sm TGR inh: -13%; Shiga inhibitor: -4; Pf growth 96h: 0%
